Reference: the supplement of paper PMC10849652
The full data set covers some 7,900 targets. This sample favours those with a hit. About 0.6% of all pairs of compound and target were hits. A number with no mark means an inactive call.

How the values were obtained:
Experiment in all cases: log2 fold change, soluble protein after heating vs DMSO (PISA); higher = thermal stabilisation; K562 cells, 10 uM, 30 min; active = over 0.2 and 3.5 SD of the protein, either way, in both replicates (recomputed)
[1] = compound: Cc1ccc(NC(=O)c2ccc(CN3CC[C@H](N(C)C)C3)c(C(F)(F)F)c2)cc1Nc1nccc(-c2cncnc2)n1 [bafetinib]
Method in brief: (§1)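 Values are thermal stability changes relative to control samples and are taken from duplicates. They are stated as log2 fold changes. Before quantification by TMTpro 16plex LC-MS/MS with equalised channel sums, K562 cells at 2×10^6 cells/mL were treated with 10 μM compound for 30 min, heated in aliquots for 3 min across 48°C-58°C, pooled, extracted in PBS with 0.5% NP-40 at 4°C, and centrifuged at 21,000xg for 90 min to give the soluble supernatant.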

[2] = compound: Cc1cccc(CC(=O)N2CCc3c2ccc(-c2cn(C)c4ncnc(N)c24)c3F)n1
Method in brief: as §1

[3] = compound: Cc1cn(-c2cc(NC(=O)c3ccc(C)c(Nc4nccc(-c5cccnc5)n4)c3)cc(C(F)(F)F)c2)cn1 [nilotinib]
Method in brief: as §1

[4] = compound: Cc1nc(Nc2n[nH]c3c2CN(C(=O)N[C@H](CN(C)C)c2ccccc2)C3(C)C)c2sccc2n1
Method in brief: as §1

[5] = compound: Cc1nc(Nc2ncc(C(=O)Nc3c(C)cccc3Cl)s2)cc(N2CCN(CCO)CC2)n1 [dasatinib]
Method in brief: as §1

[6] = compound: Cc1ncc(-c2ccnc(Nc3ccc(S(C)(=O)=O)cc3)n2)n1C(C)C
Method in brief: as §1

[7] = compound: Cn1cc(-c2ccc3c(c2)CCN3C(=O)Cc2cccc(C(F)(F)F)c2)c2c(N)ncnc21
Method in brief: as §1

[8] = compound: Cn1cc(-c2ccc3nnc(C(F)(F)c4ccc5ncccc5c4)n3n2)cn1
Method in brief: as §1

[9] = compound: Cn1cncc1[C@@](N)(c1ccc(Cl)cc1)c1ccc2c(c1)c(-c1cccc(Cl)c1)cc(=O)n2C [tipifarnib]
Method in brief: as §1

[10] = compound: FC(F)(F)c1ccc(/C=C/c2nc(COc3ccc(CCCCn4ccnn4)cc3)co2)cc1 [mubritinib]
Method in brief: as §1

[11] = compound: NC(=O)Nc1cc(-c2cccc(F)c2)sc1C(=O)N[C@H]1CCCNC1
Method in brief: as §1

[12] = compound: NC(=O)c1cnc(N[C@@H]2CCCC[C@@H]2N)nc1Nc1cccc(-n2nccn2)c1
Method in brief: as §1

[13] = compound: NC1(c2ccc(-c3nc4ccn5c(=O)[nH]nc5c4cc3-c3ccccc3)cc2)CCC1
Method in brief: as §1

[14] = compound: NCC(=O)Nc1ccc(-n2nc(C(F)(F)F)cc2-c2ccc3c(ccc4ccccc43)c2)cc1
Method in brief: as §1

[15] = compound: Nc1ccccc1NC(=O)c1ccc(CNC(=O)OCc2cccnc2)cc1 [entinostat]
Method in brief: as §1

[16] = compound: O=C(CCCCCCC(=O)Nc1ccccc1)NO [vorinostat]
Method in brief: as §1

[17] = compound: O=C(CCCCCCNC(=O)c1cnc(N(c2ccccc2)c2ccccc2Cl)nc1)NO [citarinostat]
Method in brief: as §1

[18] = compound: O=C(O)c1ccc2c(c1)nc(Nc1cccc(Cl)c1)c1ccncc12 [silmitasertib]
Method in brief: as §1

[19] = compound: O=C1NC(=O)C(c2cnc3ccccn23)=C1c1cn2c3c(cc(F)cc13)CN(C(=O)N1CCCCC1)CC2
Method in brief: as §1

[20] = compound: c1cc(OCCN2CCCCC2)cc(-c2n[nH]c3ccc(-c4nnc[nH]4)cc23)c1
Method in brief: as §1

Sequence of UniProt P22692 (P22692 whole entry, looked up): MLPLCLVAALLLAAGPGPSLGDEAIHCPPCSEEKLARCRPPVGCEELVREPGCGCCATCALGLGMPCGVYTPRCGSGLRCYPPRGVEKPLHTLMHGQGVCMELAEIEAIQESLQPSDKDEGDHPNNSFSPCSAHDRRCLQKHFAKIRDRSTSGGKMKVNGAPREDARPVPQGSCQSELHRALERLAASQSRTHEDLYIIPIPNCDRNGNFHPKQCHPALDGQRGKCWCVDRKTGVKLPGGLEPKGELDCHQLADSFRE
Sequence of UniProt A8MWY0 (A8MWY0 whole entry, looked up): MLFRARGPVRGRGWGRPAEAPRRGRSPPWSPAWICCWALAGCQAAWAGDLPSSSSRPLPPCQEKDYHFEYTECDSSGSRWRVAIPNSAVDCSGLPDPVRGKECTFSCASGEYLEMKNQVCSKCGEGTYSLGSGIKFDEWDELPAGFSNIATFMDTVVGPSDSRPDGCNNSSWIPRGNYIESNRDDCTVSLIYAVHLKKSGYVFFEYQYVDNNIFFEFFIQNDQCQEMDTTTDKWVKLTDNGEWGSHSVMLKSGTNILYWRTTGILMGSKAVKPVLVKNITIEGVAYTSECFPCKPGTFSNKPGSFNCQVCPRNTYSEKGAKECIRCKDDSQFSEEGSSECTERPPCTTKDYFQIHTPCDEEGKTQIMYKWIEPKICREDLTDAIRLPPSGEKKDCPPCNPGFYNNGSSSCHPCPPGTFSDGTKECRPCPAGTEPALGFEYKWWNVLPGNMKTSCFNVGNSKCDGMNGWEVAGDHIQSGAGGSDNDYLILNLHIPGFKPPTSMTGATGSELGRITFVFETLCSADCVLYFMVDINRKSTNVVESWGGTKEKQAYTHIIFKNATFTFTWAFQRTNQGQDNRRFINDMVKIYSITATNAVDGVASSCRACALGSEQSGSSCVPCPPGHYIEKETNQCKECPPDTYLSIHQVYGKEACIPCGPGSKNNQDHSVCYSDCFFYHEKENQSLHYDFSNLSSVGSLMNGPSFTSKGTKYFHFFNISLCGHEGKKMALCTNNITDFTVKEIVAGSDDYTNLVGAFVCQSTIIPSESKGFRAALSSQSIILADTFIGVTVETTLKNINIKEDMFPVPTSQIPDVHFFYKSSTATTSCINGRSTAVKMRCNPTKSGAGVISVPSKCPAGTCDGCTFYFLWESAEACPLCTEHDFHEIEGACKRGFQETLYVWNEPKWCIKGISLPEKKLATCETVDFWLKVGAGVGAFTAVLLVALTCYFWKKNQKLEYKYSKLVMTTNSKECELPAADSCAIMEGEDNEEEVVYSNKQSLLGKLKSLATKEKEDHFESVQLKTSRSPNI
Sequence of UniProt Q6P9B6 (Q6P9B6 whole entry, looked up): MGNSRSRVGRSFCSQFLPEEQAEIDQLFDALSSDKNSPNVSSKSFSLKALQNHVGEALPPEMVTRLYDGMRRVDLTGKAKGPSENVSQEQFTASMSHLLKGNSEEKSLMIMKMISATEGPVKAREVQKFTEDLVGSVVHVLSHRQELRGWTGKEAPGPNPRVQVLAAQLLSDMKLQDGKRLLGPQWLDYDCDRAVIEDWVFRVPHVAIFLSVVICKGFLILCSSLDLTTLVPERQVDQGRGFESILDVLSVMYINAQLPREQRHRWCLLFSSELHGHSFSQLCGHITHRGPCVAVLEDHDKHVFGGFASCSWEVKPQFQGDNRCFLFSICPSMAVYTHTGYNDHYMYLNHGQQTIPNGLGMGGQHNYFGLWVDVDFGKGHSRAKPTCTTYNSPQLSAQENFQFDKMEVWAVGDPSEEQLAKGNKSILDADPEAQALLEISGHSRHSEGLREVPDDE
Sequence of UniProt O43766 (O43766 whole entry, looked up): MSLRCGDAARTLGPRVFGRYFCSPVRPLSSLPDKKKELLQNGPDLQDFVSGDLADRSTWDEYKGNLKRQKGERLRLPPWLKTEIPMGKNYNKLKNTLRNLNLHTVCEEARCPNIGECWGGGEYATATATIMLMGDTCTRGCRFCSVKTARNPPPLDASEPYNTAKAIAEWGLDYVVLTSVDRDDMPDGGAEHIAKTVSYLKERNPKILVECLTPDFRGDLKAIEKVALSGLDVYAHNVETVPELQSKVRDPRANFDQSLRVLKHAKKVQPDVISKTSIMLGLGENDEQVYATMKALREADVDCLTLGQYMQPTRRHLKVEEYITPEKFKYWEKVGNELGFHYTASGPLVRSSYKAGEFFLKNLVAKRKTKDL
Sequence of UniProt Q9UIQ6 (Q9UIQ6 whole entry, looked up): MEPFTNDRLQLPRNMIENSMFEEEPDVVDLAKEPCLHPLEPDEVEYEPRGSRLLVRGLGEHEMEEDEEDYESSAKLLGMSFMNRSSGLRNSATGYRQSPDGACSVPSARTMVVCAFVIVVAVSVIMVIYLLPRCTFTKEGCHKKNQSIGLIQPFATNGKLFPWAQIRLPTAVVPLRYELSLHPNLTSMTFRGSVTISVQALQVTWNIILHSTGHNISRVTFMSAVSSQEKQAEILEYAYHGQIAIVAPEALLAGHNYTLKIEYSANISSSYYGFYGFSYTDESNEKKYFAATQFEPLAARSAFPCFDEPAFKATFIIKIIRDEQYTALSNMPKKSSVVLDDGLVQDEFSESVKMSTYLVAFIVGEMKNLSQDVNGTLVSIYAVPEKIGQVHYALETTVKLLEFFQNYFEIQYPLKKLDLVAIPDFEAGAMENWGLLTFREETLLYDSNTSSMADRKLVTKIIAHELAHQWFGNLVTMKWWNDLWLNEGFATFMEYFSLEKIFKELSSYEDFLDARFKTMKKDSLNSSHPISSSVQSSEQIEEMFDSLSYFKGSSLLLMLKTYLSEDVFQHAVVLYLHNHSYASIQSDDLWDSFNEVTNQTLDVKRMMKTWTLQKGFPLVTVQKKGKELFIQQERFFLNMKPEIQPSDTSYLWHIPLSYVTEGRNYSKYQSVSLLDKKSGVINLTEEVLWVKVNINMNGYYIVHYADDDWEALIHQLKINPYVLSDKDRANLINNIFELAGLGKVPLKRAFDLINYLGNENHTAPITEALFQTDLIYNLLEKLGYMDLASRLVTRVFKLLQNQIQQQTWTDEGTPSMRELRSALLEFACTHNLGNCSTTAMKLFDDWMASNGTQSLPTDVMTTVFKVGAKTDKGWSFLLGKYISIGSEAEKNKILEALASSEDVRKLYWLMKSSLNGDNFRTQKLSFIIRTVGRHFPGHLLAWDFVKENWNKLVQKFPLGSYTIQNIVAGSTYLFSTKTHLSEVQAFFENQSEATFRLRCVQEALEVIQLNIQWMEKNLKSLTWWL
Sequence of UniProt P13473 (P13473 whole entry, looked up): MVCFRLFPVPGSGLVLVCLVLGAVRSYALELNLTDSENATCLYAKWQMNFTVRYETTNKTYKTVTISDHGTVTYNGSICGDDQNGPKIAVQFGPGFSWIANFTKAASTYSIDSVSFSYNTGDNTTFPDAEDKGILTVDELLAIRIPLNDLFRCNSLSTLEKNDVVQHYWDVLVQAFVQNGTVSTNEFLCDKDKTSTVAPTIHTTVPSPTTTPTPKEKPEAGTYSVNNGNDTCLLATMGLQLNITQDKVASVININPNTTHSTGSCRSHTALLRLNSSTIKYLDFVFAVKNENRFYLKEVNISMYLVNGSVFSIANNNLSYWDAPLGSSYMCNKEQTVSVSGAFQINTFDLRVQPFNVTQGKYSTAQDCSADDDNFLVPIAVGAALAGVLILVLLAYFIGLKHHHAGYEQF
Sequence of UniProt A1L0T0 (A1L0T0 whole entry, looked up): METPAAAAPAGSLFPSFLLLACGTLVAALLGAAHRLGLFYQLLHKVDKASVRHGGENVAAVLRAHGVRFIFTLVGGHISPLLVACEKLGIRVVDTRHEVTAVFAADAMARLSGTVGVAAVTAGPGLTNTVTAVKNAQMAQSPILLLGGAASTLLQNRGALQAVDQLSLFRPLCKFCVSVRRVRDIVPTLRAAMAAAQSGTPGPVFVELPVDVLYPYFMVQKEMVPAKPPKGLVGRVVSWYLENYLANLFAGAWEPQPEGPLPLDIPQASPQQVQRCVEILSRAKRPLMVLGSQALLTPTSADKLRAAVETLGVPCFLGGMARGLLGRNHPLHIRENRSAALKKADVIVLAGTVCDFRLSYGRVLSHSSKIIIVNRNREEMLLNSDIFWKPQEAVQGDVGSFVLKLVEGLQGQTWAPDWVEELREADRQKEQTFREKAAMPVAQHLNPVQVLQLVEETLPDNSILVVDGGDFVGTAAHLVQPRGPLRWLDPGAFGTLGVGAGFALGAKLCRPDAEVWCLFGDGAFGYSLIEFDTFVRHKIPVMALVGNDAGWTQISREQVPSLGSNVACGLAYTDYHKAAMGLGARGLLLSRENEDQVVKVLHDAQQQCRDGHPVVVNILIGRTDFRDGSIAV
Sequence of UniProt Q32MZ4 (Q32MZ4 whole entry, looked up): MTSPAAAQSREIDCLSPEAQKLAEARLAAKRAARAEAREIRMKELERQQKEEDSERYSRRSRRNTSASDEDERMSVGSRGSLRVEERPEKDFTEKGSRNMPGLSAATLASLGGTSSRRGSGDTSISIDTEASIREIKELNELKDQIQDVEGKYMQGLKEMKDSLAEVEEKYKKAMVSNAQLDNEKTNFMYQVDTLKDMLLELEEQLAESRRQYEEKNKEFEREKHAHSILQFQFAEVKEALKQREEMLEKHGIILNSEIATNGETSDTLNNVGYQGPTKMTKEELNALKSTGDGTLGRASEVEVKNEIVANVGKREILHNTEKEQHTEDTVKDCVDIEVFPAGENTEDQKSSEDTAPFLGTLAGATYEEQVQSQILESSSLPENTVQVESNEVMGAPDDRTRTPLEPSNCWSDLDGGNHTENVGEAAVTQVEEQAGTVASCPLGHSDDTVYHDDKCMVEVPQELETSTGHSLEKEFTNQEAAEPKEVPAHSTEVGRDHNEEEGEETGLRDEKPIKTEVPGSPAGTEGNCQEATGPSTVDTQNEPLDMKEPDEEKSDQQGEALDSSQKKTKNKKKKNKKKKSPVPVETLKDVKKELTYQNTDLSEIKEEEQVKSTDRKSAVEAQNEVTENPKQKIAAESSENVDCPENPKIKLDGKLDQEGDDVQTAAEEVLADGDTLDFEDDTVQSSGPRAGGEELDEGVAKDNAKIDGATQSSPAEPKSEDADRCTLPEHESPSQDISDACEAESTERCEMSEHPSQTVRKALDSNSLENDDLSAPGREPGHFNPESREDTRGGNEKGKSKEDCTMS

| Target | log2 fold change [1] | log2 fold change [2] | log2 fold change [3] | log2 fold change [4] | log2 fold change [5] | log2 fold change [6] | log2 fold change [7] | log2 fold change [8] | log2 fold change [9] | log2 fold change [10] | log2 fold change [11] | log2 fold change [12] | log2 fold change [13] | log2 fold change [14] | log2 fold change [15] | log2 fold change [16] | log2 fold change [17] | log2 fold change [18] | log2 fold change [19] | log2 fold change [20] |
| --- | --- | --- | --- | --- | --- | --- | --- | --- | --- | --- | --- | --- | --- | --- | --- | --- | --- | --- | --- | --- |
| MAPRE3 (UniProt Q9UPY8) | -0.037 | 0.038 | -0.012 | -0.038 | -0.042 | 0.021 | -0.041 | 0.061 | -0.037 | 0.027 | -0.002 | -0.053 | -0.112 | -0.052 | 0.066 | 0.002 | 0.049 | 0.004 | -0.087 | -0.04 |
| LTV1 (UniProt Q96GA3) | 0.137 | -0.039 | -0.047 | 0.137 | 0.025 | 0.009 | -0.112 | -0.09 | 0.064 | 0.042 | 0.006 | 0.008 | 0.003 | 0.041 | 0.034 | -0.005 | -0.038 | 0.147 | 0.132 | -0.16 |
| KIAA1324L (UniProt A8MWY0) | -0.099 | 0.022 | 0.042 | -0.031 | 0.025 | -0.003 | 0.022 | 0.029 | 0.047 | 0.091 | -0.016 | -0.015 | -0.138 | 0.009 | -0.067 | 0.003 | 0.004 | -0.014 | -0.013 | -0.094 |
| LRRFIP1 (UniProt Q32MZ4) | -0.034 | -0.043 | 0.008 | 0.002 | 0.038 | -0.016 | 0.024 | 0.013 | 0.016 | 0.035 | -0.027 | 0.015 | 0.056 | 0.024 | -0.042 | -0.079 | -0.007 | 0.049 | 0.01 | -0.013 |
| IGFBP4 (UniProt P22692) | -0.126 | -0.173 | 0.077 | -0.06 | 0.14 | -0.007 | 0.116 | -0.102 | 0.033 | -0.15 | -0.019 | 0.032 | -0.011 | -0.02 | 0.022 | -0.017 | -0.124 | 0.119 | 0.044 | 0.15 |
| KCTD2 (UniProt Q14681) | -0.23 | -0.845 (active) | -0.144 | 0.012 | 0.146 | -0.076 | -0.102 | -0.015 | 0.308 | 0.113 | -0.524 | -0.195 | 0.032 | -0.119 | -0.35 | -0.543 | -0.274 | 0.119 | -0.121 | -0.204 |
| LAMP2 (UniProt P13473) | -0.124 | -0.051 | 0.002 | -0.014 | 0.017 | 0.014 | 0.048 | 0.035 | 0.14 | 0.017 | -0.013 | 0.043 | -0.122 | 0.055 | -0.045 | 0.083 | 0.158 | 0.005 | 0.065 | -0.11 |
| LMNB1 (UniProt P20700) | -0.089 | -0.004 | 0.037 | -0.11 | 0.092 | -0.117 | -0.059 | -0.074 | 0.105 | -0.069 | 0.094 | -0.073 | 0.078 | -0.018 | 0.024 | -0.029 | 0.033 | 0.097 | -0.105 | -0.072 |
| LIAS (UniProt O43766) | -0.034 | -0.079 | 0.038 | 0.003 | 0.028 | -0.059 | -0.017 | 0.059 | 0.098 | 0.002 | -0.079 | 0.014 | -0.035 | -0.016 | -0.047 | -0.17 | -0.093 | 0.026 | 0.062 | -0.022 |
| JMJD6 isoform 3 (UniProt Q6NYC1) | -0.067 | 0.06 | -0.011 | -0.254 | -0.009 | -0.098 | -0.008 | -0.047 | 0.036 | -0.065 | 0.01 | -0.057 | -0.068 | -0.019 | 0.039 | 0.048 | 0.064 | 0.081 | -0.061 | -0.014 |
| KIF2C (UniProt Q99661) | 0.1 | 0.122 | -0.082 | -0.054 | -0.15 | 0.032 | 0.053 | 0.039 | -0.103 | 0.081 | -0.024 | 0 | -0.053 | -0.068 | 0.095 | 0.122 | 0.156 | -0.009 | -0.005 | -0.001 |
| MIA2 (UniProt Q96PC5) | -0.068 | -0.029 | -0.002 | -0.048 | -0.051 | -0.038 | -0.058 | 0.041 | 0.029 | -0.046 | 0.03 | -0.03 | 0.06 | -0.032 | -0.009 | 0.009 | 0.059 | 0.083 | -0.045 | -0.058 |
| ILVBL (UniProt A1L0T0) | 0.065 | -0.049 | 0.074 | 0.011 | -0.09 | -0.025 | 0.247 | -0.005 | -0.047 | 0.041 | -0.053 | -0.036 | -0.022 | -0.007 | -0.041 | 0.002 | 0.064 | -0.008 | -0.009 | -0.064 |
| MAST4 (UniProt O15021) | -0.029 | 0.034 | -0.073 | -0.757 (active) | -0.112 | -0.004 | 0.131 | 0.09 | -0.087 | -0.003 | -0.217 | -0.038 | -0.298 | -0.115 | 0.085 | 0.045 | 0.135 | -0.053 | 0.051 | -0.151 |
| LNPEP (UniProt Q9UIQ6) | -0.056 | -0.007 | 0.017 | 0.026 | 0.033 | -0.024 | 0.014 | -0.007 | 0.008 | 0.035 | 0.037 | 0.011 | -0.037 | 0.019 | -0.028 | -0.007 | 0.056 | 0.002 | 0.004 | -0.022 |
| MEAK7 (UniProt Q6P9B6) | -0.094 | 0.042 | 0.024 | -0.036 | -0.078 | 0.025 | 0.02 | -0.03 | -0.022 | 0.052 | -0.011 | -0.117 | -0.122 | -0.025 | 0.027 | 0.069 | 0.053 | -0.028 | -0.021 | 0.016 |
